# A selection: hits, their analogues and other compounds. The true share with any hit is near 2.3%.
# PP5 inh: PP5 (human) phosphatase inhibition; purified PP5c, OMFP substrate fluorescence; inhibition, % at 6.7 µM; 320,000 tested, 0.18% active;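 active means inhibition above the campaign's mean inhibition across all tested compounds plus 3 SD, cut at about 9.5% in these data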;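 further: 0% = DMSO only and 100% = 100 µM cantharidin control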
# MsrA inhibitor: inhibitors of bovine MsrA; 360,000 tested, 0.75% active; inhibition, % at 15.5 µM; purified bovine MsrA, absorbance read-out; AID 651718;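 further: 0% = vehicle wells with enzyme and 100% = reference inhibitor wells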
# EBNA-1 inh: blocks EBNA-1 binding to DNA | EBNA-1 DNA binding, fluorescence polarization | inhibition, % at 14.8 µM | 300,000 tested, 0.34% active | AID 1950; in the data active means inhibition above about 28%
# bovine MsrA act: activators of bovine methionine sulfoxide reductase A | purified bovine MsrA, absorbance read-out | activation, % at 10.6 µM | 360,000 tested, 0.3% active; in the data active means activation above about 7.5%;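 further: 0% = vehicle and 100% = reference activator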
# ZTA DNA inh: ZTA (EBV) inhibition in EBNA-1 counter-screen; P03206; AID 2234; 320,000 tested, 0.15% active; inhibition, % at 11 µM; ZTA-DNA binding, fluorescence polarization; in the data active means inhibition above about 33%
# Target sequence (P03206 whole entry, looked up): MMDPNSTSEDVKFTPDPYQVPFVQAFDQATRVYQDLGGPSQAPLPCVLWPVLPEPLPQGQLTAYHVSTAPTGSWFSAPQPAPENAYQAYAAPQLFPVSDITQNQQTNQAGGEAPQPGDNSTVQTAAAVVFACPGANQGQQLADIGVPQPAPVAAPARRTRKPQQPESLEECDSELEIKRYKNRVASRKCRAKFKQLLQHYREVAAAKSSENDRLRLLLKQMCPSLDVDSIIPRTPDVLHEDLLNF
# PP1 inh: PP1-alpha (human) inhibition in PP5 counter-screen; P62136; purified PP1alpha, OMFP fluorescence; inhibition, % at 6.7 µM; 320,000 tested, 0.9% active;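 active means inhibition above the mean inhibition of all tested compounds plus 3 SD, computed separately for each screening campaign, cut at about 15% in these data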
# Target sequence (P62136 whole entry, looked up): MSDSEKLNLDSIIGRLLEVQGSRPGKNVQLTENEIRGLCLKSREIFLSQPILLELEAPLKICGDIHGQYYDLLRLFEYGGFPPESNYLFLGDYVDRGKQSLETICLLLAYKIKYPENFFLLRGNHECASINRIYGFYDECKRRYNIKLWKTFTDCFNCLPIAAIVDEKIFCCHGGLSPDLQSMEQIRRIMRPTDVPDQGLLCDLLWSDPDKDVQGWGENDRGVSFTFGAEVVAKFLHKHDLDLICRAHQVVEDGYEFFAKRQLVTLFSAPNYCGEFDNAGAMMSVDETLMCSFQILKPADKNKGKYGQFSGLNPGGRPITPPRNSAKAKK
# MsrA conf: bovine MsrA inhibition, confirmed; inhibition, % at 15.5 µM; purified bovine MsrA, absorbance read-out; shares compounds with MsrA inhibitor; 2,300 tested, 41% active; AID 651822;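 further: coupled to thioredoxin reductase with NADPH and selenocystamine and DMSO as substrate; 0% = vehicle only and 100% = full effect of reference inhibitor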
# Numbers without * were called inactive; / = no result given. Unless noted, no stated cut-off is given here; in the data, active means inhibition above about 4.5%; inactive means the rest.
SMILES,PP5 inh,MsrA inhibitor,EBNA-1 inh,bovine MsrA act,ZTA DNA inh,PP1 inh,MsrA conf
Fc1ccc(-n2ncc3c(SCc4cccnc4)ncnc32)cc1,1.7,0.4,-8.0,-3.2,-2.7,-3.0,/
COc1ccc(S(=O)(=O)Nc2cc(C(C)C)c(O)cc2C)cc1,1.9,1.2,8.4,2.2,3.2,-1.6,/
O=C(Cn1nnc(N2CCCCC2)n1)NN=Cc1ccccc1O,/,1.0,/,/,/,/,/
O=[N+]([O-])c1ccc(N2CCCC2)c([N+](=O)[O-])c1,/,9.0*,/,-5.4,/,/,5.5*
Nc1ccc2nc(-c3ccc(Cl)cc3)[nH]c2c1,2.6,1.8,0.4,-1.4,-3.1,7.6,/
COc1ccc(C(O)c2nc(-c3cnc4ccccc4c3)cs2)cc1 (configuration not stated),/,-0.8,/,-6.1,/,/,/
COc1c(O)ccc(/C=N\NC(=O)c2ccc3c(c2)OCO3)c1[N+](=O)[O-],-1.6,8.1*,-4.2,-4.1,1.9,0.2,4.9*
Cc1onc(-c2ccccc2)c1C(=O)Nc1nnc(-c2ccncc2)s1,3.6,5.0*,-0.2,-19.1,6.0,-7.6,4.9*
N#Cc1c(-c2cccc(Cl)c2)[nH]c(=S)[nH]c1=O,-0.6,3.3,-1.4,5.0,1.9,1.0,/
CCOC(=O)N/N=C/c1ccc(N(CC)CC)cc1O,1.8,6.1*,-3.6,-7.3,-3.6,-1.9,6.3*
Cc1c(C(=O)N/N=C/c2ccc(O)cc2)sc(=S)n1C,2.6,5.8*,-8.1,-6.3,-5.4,1.1,4.8*
CCCc1nc2c(nnn2Cc2ccccc2Cl)c(=O)[nH]1,0.9,-0.9,5.5,1.1,4.5,7.6,/
Cc1cc(/C=C2/C(=N)N3C(=NC2=O)SN=C3S(C)(=O)=O)c(C)n1-c1ccc(F)cc1,4.6,2.1,4.0,-2.4,1.1,-2.0,/
O=C(NCc1cccnc1)c1cc(C2CCCN(C(=O)c3ccccn3)C2)on1 (configuration not stated),/,48.4*,/,-5.3,/,/,-0.4
COc1ccc(C(=O)N/N=C/c2sc(=O)n(Cc3cccc(C(=O)O)c3)c2Cl)cc1,3.8,9.0*,-10.3,-3.1,5.2,-4.2,5.6*
O=C(O)c1ccc(Nc2nc(-c3ccccc3)nc3ccccc23)cc1,2.4,6.0*,4.6,-3.6,8.7,2.4,3.4
COC(=O)CC/C(C)=N\Nc1ccc([N+](=O)[O-])cc1[N+](=O)[O-],0.1,6.3*,8.3,-2.7,23.0,-2.8,9.5*
O=c1cc(-c2ccc(O)cc2)oc2cc(O[C@@H]3O[C@H](CO)[C@@H](O)[C@H](O)[C@H]3O[C@@H]3OC[C@](O)(CO)[C@H]3O)cc(O)c12,2.2,5.3*,-7.7,-2.2,-20.4,4.1,3.0
Cc1ccsc1/C=C1\SC(N)=NC1=O,-1.3,5.0*,8.9,-7.7,18.2,-3.8,3.6
CCOC(=O)c1c(-c2ccc(C)c(C)c2)csc1NC(=O)C1CC=CCC1C(=O)O (configuration not stated),4.9,2.6,-13.2,-6.2,9.3,10.2,/
COc1ccc(/C=N/NC(=O)c2cc3c(OC)ccc(OC)c3[nH]2)cc1O,2.6,6.6*,5.2,-4.6,-12.9,-0.3,5.8*
O=C(O)c1cccc(Cn2c(Cl)c(/C=N/NC(=O)c3ccccc3O)sc2=O)c1,0.9,5.0*,-6.8,-14.9,-25.1,10.8,4.2
NS(=O)(=O)c1ccc(N2N=C(c3ccccc3)CC2c2ccccc2)cc1 (configuration not stated),4.4,2.5,6.7,-6.2,-4.7,0.9,/
COc1ccc(NC(=S)N2CCNC(=O)C2CC(=O)Nc2cccc(Cl)c2C)cc1 (configuration not stated),1.6,-0.3,0.0,-5.2,-10.3,1.6,/
CC1S/C(=N/N=C/c2cccs2)NC1=O (configuration not stated),0.0,5.0*,1.4,-5.0,-15.4,0.0,4.4
SMILES,PP5 inh,MsrA inhibitor,EBNA-1 inh,bovine MsrA act,ZTA DNA inh,PP1 inh,MsrA conf
C=CCN1C(c2ccccc2)=CS/C1=C(\C#N)c1nnc2n1CCCCC2,-0.4,4.8*,2.3,-6.0,17.0,-1.7,2.7
O=C1c2ccccc2-c2cccnc21,-0.9,0.7,-7.2,-3.5,-10.4,-1.9,/
CCc1cccc(NC(=O)CCCCCC2NC(=O)NC2C)c1 (configuration not stated),2.3,-1.1,0.9,-2.3,1.0,-3.4,/
Clc1nssc1=Nc1ccccc1,/,/,/,-7.9,/,/,/
C/C(CC(C)C)=N/Nc1ccc([N+](=O)[O-])cc1[N+](=O)[O-],3.4,10.9*,-4.0,-4.5,-6.9,-1.1,11.9*
CC(C)CCNc1nc(N)c([N+](=O)[O-])c(NCCO)n1,0.6,4.9*,-8.2,-11.3,-0.6,-2.9,5.1*
O=C(NCc1cccnc1)/C(=C/c1ccc(-c2cccc(C(F)(F)F)c2)o1)NC(=O)c1ccccc1,7.0,1.8,-0.6,2.1,-11.3,7.1,/
CC(=O)C1C(=O)c2c(cccc2[N+](=O)[O-])C1=Nc1ccccc1C (configuration not stated),3.6,1.0,0.5,/,3.3,-1.2,/
Fc1ccccc1Nc1nc2ccccc2n2nnnc12,3.5,11.2*,-8.4,-3.5,0.0,-4.7,7.3*
Cc1ccc(C(=O)N/N=C\c2ccccc2[N+](=O)[O-])cn1,/,-1.3,/,-4.2,/,/,/
Cc1cccn2c(=O)c3cc(C(=O)NCCN4CCOCC4)c(=N)n(CCCN4CCOCC4)c3nc12,0.3,5.4*,-6.3,-2.0,-14.3,1.8,0.2
O=C(c1ccc2c(=O)n(Cc3ccc4c(c3)OCO4)c(=S)[nH]c2c1)N1CCCCC1,-0.8,-0.7,-9.5,-3.7,10.3,-1.3,/
CS(=O)(=O)N1CCN(c2ccccc2NC(=O)c2cc3ccccc3o2)CC1,2.8,1.0,-14.5,-4.2,-4.8,1.7,/
COc1ccc(/C=N/NC(=O)c2cnccn2)cc1O,-0.6,4.8*,2.4,-5.7,-3.7,-0.4,4.8*
CCOc1cc(/C=C2/C(=O)N(c3ccccc3)N=C2C)ccc1OC(=O)c1ccco1,5.2,0.3,4.7,-4.5,-6.6,2.0,/
O=C(O)CC1S/C(=N/N=C/c2ccc(-c3ccc(Cl)cc3[N+](=O)[O-])o2)NC1=O (configuration not stated),-0.9,4.9*,14.6,-3.7,-2.2,-0.4,5.8*
COc1nccnc1NS(=O)(=O)c1ccc(N/C=C2\CCCCC2=O)cc1,1.2,5.3*,2.8,-3.4,-8.4,-3.3,4.6*
COc1ccc(/C=C(\CC(=O)O)c2nc3ccccc3s2)cc1O,1.2,5.6*,1.2,-9.4,-8.1,2.0,4.5
Cc1noc(C)c1N=Nc1ccc(Br)cc1C(=O)O,-2.4,0.4,0.8,-7.1,10.6,-1.3,/
CCOC(=O)Cn1nc(C)c(NC(=O)COc2ccc(OC)cc2)c1C,0.5,0.7,4.8,-3.7,4.4,-4.5,/
CCCCn1c(N)c(N(CC(C)C)C(=O)CCNC(=O)c2ccc(Br)cc2)c(=O)[nH]c1=O,-1.8,-1.9,2.9,-2.4,-5.0,-7.4,/
